Screening data as filed in PubChem BioAssay.
Rows were chosen to be rich in hits. Some 3% of all compounds tested hit in one or more screens of this group.
BH1578 lux ind = inducers of Vibrio cholerae quorum light production without autoinducers; V. cholerae BH1578 lux reporter, luminescence, 6 h; activation, % at 18.7 µM; 0.16% of 350,000 active; in the data active = activation mostly above about 9.7%, no sharp cut-off
Mtb FBA inh = Mtb fructose-bisphosphate aldolase inhibition. 2.3% of 360,000 active. purified M. tuberculosis FBA, fluorescence read-out. AID 588726. inhibition, % at 1 µM. P9WQA3;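 note: 0% = vehicle and 100% = reference inhibitor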
Target sequence (P9WQA3 whole entry, looked up): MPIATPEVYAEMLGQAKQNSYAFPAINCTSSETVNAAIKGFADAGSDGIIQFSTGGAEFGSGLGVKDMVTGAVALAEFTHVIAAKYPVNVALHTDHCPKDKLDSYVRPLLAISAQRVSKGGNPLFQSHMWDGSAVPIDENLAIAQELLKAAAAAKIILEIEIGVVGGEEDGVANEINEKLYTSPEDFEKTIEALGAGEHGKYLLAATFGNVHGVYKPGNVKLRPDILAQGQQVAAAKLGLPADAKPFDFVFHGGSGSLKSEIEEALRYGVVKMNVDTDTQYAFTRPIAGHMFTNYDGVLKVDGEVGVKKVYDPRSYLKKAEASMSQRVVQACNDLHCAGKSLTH
GDH-TPI counter-1 = inhibits GDH-TPI coupling enzymes, artifact for Mtb FBA screen. GDH-TPI coupled enzyme counterscreen, NADH absorbance. 1.2% of 360,000 active. inhibition, % at 4.8 µM. AID 588335; in the data active = inhibition above about 30%;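 note: 0% = DMSO wells and 100% = wells lacking the enzyme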
Mtb BioA inh = inhibitors of Mycobacterium tuberculosis BioA enzyme; purified M. tuberculosis BioA enzyme, plate reader; inhibition, % at 9.99 µM; 0.096% of 360,000 active; AID 602481; in the data active = inhibition above about 40%
Mtb FBA confirm = Mtb FBA inhibition, confirmed. shares compounds with Mtb FBA inh. purified M. tuberculosis FBA, fluorescence read-out. inhibition, % at 1 µM. 78% of 5,600 active. AID 651616;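 note: 0% = vehicle wells and 100% = reference inhibitor wells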
GDH-TPI counter-2 = GDH-TPI inhibition counter-screen for FBA inhibitors; inhibition, % at 1 µM; 81% of 5,600 active; GDH-TPI coupled enzyme counterscreen, fluorescence; shares compounds with Mtb FBA inh; in the data active = inhibition above about 10%
Active calls of the source: *. Cut-off read from the data, not from the text of the source, unless noted: active = inhibition above about 27%; inactive = the rest.

Screening O=c1[nH]c(-c2ccc(O)cc2)nc2scc(-c3cccs3)c12 returned BH1578 lux ind 0, Mtb FBA inh 35*, GDH-TPI counter-1 20, Mtb BioA inh 0 and GDH-TPI counter-2 active.
Screening C[C@@H]1CN([C@@H](C)CO)C(=O)c2cc(-c3cccc(F)c3)cnc2O[C@@H]1CN(C)C(=O)C1CCCCC1 returned Mtb BioA inh 0.
Screening O=C(N/N=C/c1ccc2cccc(OCc3ccccc3)c2n1)c1ccc(Cl)cc1 returned BH1578 lux ind 0, Mtb FBA inh 25 and GDH-TPI counter-1 10.
For O=S(=O)([N-]c1nc2ccccc2nc1-n1cc[n+](Cc2ccccc2)c1)c1ccc(Br)cc1 the results were BH1578 lux ind -1, Mtb FBA inh 27*, GDH-TPI counter-1 11, Mtb BioA inh -1, Mtb FBA confirm active and GDH-TPI counter-2 179*.
For Cc1cc(C)c2[nH]c(=S)cc(C)c2c1 the results were BH1578 lux ind 0, Mtb FBA inh 2 and GDH-TPI counter-1 9.
For COc1cc2ccc(=O)oc2c(O)c1O the results were BH1578 lux ind 0, Mtb FBA inh 5, GDH-TPI counter-1 13 and Mtb BioA inh -2.
COc1ccc(CCn2c(=N)c(C(=O)NCc3ccco3)cc3c(=O)n4ccccc4nc32)cc1 was read as BH1578 lux ind 0, Mtb FBA inh 7, GDH-TPI counter-1 -1 and Mtb BioA inh 3.
CC(Oc1ccc2c3c(c(=O)oc2c1)CCCC3)C(=O)NC1CC(C)(C)NC(C)(C)C1 (stereo unspecified) was read as BH1578 lux ind inactive, Mtb FBA inh 64*, GDH-TPI counter-1 -5, Mtb BioA inh 2, Mtb FBA confirm active and GDH-TPI counter-2 182*.
`Cc1cc(C)c(C(O)c2ncc(-c3cccc4ccccc34)[nH]2)c(C)c1` (stereo unspecified) gave BH1578 lux ind -3, Mtb FBA inh 57*, GDH-TPI counter-1 14, Mtb BioA inh -1, Mtb FBA confirm 89* and GDH-TPI counter-2 69*.
For O=C(NCCN1CCOCC1)[C@]1(Cc2ccccc2)N=C(c2ccc(OCCCO)cc2)O[C@@H]1c1ccccc1 the results were Mtb BioA inh 1.
Screening CCC(=O)Nc1ccc2c(c1)OC[C@H](C)N(Cc1ccccc1)C[C@H](C)[C@H](OC)CN(C)C2=O returned Mtb BioA inh -1.
`CCOC(=O)NN1C(=O)c2ccccc2NC1c1ccc(OC)cc1OC` (stereo unspecified) gave BH1578 lux ind -1, Mtb FBA inh 42*, GDH-TPI counter-1 3, Mtb BioA inh -3, Mtb FBA confirm 180* and GDH-TPI counter-2 144*.
`CO[C@@H]1CN(C)C(=O)c2ccc(NC(=O)c3cnccn3)cc2OC[C@H](C)N(C)C[C@H]1C` gave Mtb BioA inh 0.
COc1ccccc1/C=C/C=N/n1c(-c2ccc(C)cc2)n[nH]c1=S was read as BH1578 lux ind 0, Mtb FBA inh 0 and GDH-TPI counter-1 16.
`O=C(Cn1c(=O)n(Cc2ccco2)c(=O)c2cc(Cl)ccc21)NCC1CCCO1` (stereo unspecified) gave BH1578 lux ind 6, Mtb FBA inh 6, GDH-TPI counter-1 -3 and Mtb BioA inh 1.
Screening C[C@@H]1CN([C@@H](C)CO)C(=O)c2cc(-c3cncnc3)cnc2O[C@H]1CN(C)C(=O)Cc1cccnc1 returned Mtb BioA inh 0.
COc1ccc(NC(=O)N(C)C[C@@H]2Oc3ccc(NC(=O)Nc4c(C)noc4C)cc3CC(=O)N([C@@H](C)CO)C[C@@H]2C)cc1 was read as Mtb BioA inh -3.
O=C(N[C@@H]1CC[C@@H](CCn2cc(C3CCCCC3)nn2)O[C@@H]1CO)c1cccnc1 was read as Mtb BioA inh -2.
For COc1ccc(-c2ccc3nnc(SCC(=O)N4CCCC4)n3n2)cc1 the results were BH1578 lux ind inactive, Mtb FBA inh 27*, GDH-TPI counter-1 3, Mtb FBA confirm 189* and GDH-TPI counter-2 160*.
Screening CCN(C(=O)C1CC1)C1CCS(=O)(=O)C1 (stereo unspecified) returned BH1578 lux ind -2, Mtb FBA inh 35*, GDH-TPI counter-1 -6, Mtb BioA inh 0, Mtb FBA confirm 121* and GDH-TPI counter-2 106*.
Screening C=CCOc1c(Br)cc(C2C3=C(CCCC3=O)N(C)C3=C2C(=O)CCC3)cc1OCC returned BH1578 lux ind 3, Mtb FBA inh 58*, GDH-TPI counter-1 14, Mtb FBA confirm 58* and GDH-TPI counter-2 41*.
For O=C(NCCO)c1cccc(-c2cccc3nncn23)c1 the results were BH1578 lux ind -1, Mtb FBA inh 75*, GDH-TPI counter-1 7, Mtb BioA inh 0, Mtb FBA confirm 72* and GDH-TPI counter-2 42*.
Cc1cc(C=O)c(C)n1-c1ccc(N2CCOCC2)cc1 was read as BH1578 lux ind 0, Mtb FBA inh 54*, GDH-TPI counter-1 -5, Mtb BioA inh 0, Mtb FBA confirm active and GDH-TPI counter-2 active.
`NC(=O)c1ccccc1NCC(=O)c1ccc(Cl)cc1` gave BH1578 lux ind -1, Mtb FBA inh 43*, GDH-TPI counter-1 0, Mtb FBA confirm 159* and GDH-TPI counter-2 124*.
`COc1cccc(NC(=O)CCC(=O)Nc2ccc3nc(N4CCOCC4)cc(C)c3c2)c1` gave BH1578 lux ind 0, Mtb FBA inh 66*, GDH-TPI counter-1 -5, Mtb BioA inh 0, Mtb FBA confirm 125* and GDH-TPI counter-2 95*.
For O=c1[nH]c2cc3c(cc2cc1CN(Cc1nnnn1CC1CCCO1)C1CCCC1)OCO3 (stereo unspecified) the results were BH1578 lux ind -1, Mtb FBA inh 76*, GDH-TPI counter-1 12, Mtb FBA confirm 33* and GDH-TPI counter-2 29*.
For COc1ccc(-c2oc3ncnc(NCCCN4CCOCC4)c3c2-c2ccc(OC)cc2)cc1 the results were BH1578 lux ind 0, Mtb FBA inh 108*, GDH-TPI counter-1 14, Mtb BioA inh 0, Mtb FBA confirm active and GDH-TPI counter-2 active.
Screening COc1ccc(OC)c(/C=N/NC(=O)C(O)c2ccccc2)c1 (stereo unspecified) returned BH1578 lux ind 0, Mtb FBA inh 101*, GDH-TPI counter-1 15, Mtb BioA inh 7, Mtb FBA confirm 82* and GDH-TPI counter-2 62*.
For CN(C)CCCNC(=O)C[C@H]1CC[C@H]2[C@@H](COC[C@@H](O)CN2CC2CCCC2)O1 the results were Mtb BioA inh 0.
Screening CC1(c2ccc3ccccc3c2)NC(=O)N(CC(=O)N2CCC(C(N)=O)CC2)C1=O (stereo unspecified) returned BH1578 lux ind inactive, Mtb FBA inh 54*, GDH-TPI counter-1 1, Mtb FBA confirm 96* and GDH-TPI counter-2 63*.
C[C@@H]1CCCCO[C@H](CN(C)C(=O)Cc2ccccc2)[C@@H](C)CN([C@@H](C)CO)C(=O)c2cc(NC(=O)Cc3ccccc3)ccc2O1 was read as Mtb BioA inh -1.
